Shown is part of a subset that was picked to be rich in hits.
TDP1 cell CPT – growth inhibition of DT40 Tdp1-/-;hTDP1 cells with camptothecin (screen for TDP1 inhibitors); AID 686979; actives 12% (n = 420,000); chicken DT40 Tdp1-/-;hTDP1 cells + 20 nM CPT, ATP luminescence, 48 h; Potency, µM (titrated, usually from 46.2 µM), for the others: at the top dose activity change, negative = growth inhibition, hits mostly inhibitors; further: potency means the concentration at half of the fitted maximal effect; nearly all actives have a fitted effect of over 55% in size
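Cell growth measured by CellTiter-Glo luminescence after a minimum 48 h, 37 C compound exposure with 20 nM CPT in Tdp1-knockout DT40 cells stably expressing hTDP1, seeded 400/well; qHTS titration format.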
IL-1B inflam inh – inflammasome signaling inhibition, IL-1 beta readout | THP-1 LPS/ATP IL-1B secretion, AlphaLISA, 16 h; hits give low values | activity change, % at 57.5 µM | actives 4.7% (n = 360,000) | AID 743279; in the data active means activity change below about -50%; inconclusive means mostly about -30% to -49%
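THP-1 cells pretreated 1 hr with compounds (up to 57.5 uM final), then stimulated with LPS (250 ng/mL final) plus ATP (1.25 mM final); secreted IL-1B measured by AlphaLISA after 16 hr, decreased signal indicating inhibition.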
HT1080NT lethal – kills 2HG-producing HT-1080-NT fibrosarcoma cells; actives 1.6% (n = 360,000); Potency, µM (highest dose often 46.1 µM), for inactives: top-dose activity, negative = less viability, usual class: cytotoxic; HT-1080-NT fibrosarcoma viability, CellTiter-Glo ATP luminescence, 48 h;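 further: NT is the 2HG producing partner of a matched IDH1 knockdown line; potency means the concentration at half of the fitted maximal effect; 0% = DMSO-treated cells and -100% = media-only wells without cells; nearly all actives have a fitted effect of over 55% in size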
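750 cells/well, RPMI + 5% FBS; 2 h settle, compound pin-transfer, 48 h at 37 degrees C. CellTiter-Glo 10 min RT, luminescence. Normalized to DMSO and media-only wells.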
HT1080 IDH1KD tx – toxicity to HT-1080 IDH1 knockdown cells (counter line); actives 2% (n = 360,000); HT-1080 IDH1 knockdown viability, ATP luminescence, 48 h; Potency, µM (highest dose often 46.1 µM), without a hit: at the highest dose activity, negative = toxicity, actives largely listed as cytotoxic; AID 686971;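 further: potency means the concentration at half of the fitted maximal effect; 0% = DMSO wells and -100% = cell-free medium wells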
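After a 2 h attachment period, IDH1KD HT-1080 cells took pin-transferred compound for 48 h at 37 °C; ATP-based luminescence after 10 min room-temperature reagent incubation reported viability.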
TDP1 cell noCPT – qHTS for Inhibitors of human tyrosyl-DNA phosphodiesterase 1 (TDP1): qHTS in cells in absence of CPT. actives 15% (n = 420,000). Potency, µM (series often up to 46.2 µM), for inactives: top-dose activity change, negative = growth inhibition, most hits filed as inhibitors. DT40 Tdp1-/- hTDP1 cells, no CPT, ATP luminescence, 48 h. AID 686978, 2013; further: potency means the concentration at half of the fitted maximal effect; nearly all actives have a fitted effect of over 55% in size
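Luminescent ATP content (CellTiter-Glo) served as the growth readout. Knockout chicken DT40 cells expressing human TDP1 were exposed to compounds without camptothecin for a minimum 48 hr at 37 °C.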
12-LOX inh – blocks human arachidonate 12S-lipoxygenase; Potency, µM (highest dose often 108 µM), without a hit: top-dose activity change, negative = inhibition, usual class: inhibitors; AID 1671190; purified 12hLO, xylenol orange hydroperoxide absorbance; P18054; actives 1.1% (n = 580,000); further: potency means the concentration at half of the fitted maximal effect
Target sequence (P18054 whole entry, looked up): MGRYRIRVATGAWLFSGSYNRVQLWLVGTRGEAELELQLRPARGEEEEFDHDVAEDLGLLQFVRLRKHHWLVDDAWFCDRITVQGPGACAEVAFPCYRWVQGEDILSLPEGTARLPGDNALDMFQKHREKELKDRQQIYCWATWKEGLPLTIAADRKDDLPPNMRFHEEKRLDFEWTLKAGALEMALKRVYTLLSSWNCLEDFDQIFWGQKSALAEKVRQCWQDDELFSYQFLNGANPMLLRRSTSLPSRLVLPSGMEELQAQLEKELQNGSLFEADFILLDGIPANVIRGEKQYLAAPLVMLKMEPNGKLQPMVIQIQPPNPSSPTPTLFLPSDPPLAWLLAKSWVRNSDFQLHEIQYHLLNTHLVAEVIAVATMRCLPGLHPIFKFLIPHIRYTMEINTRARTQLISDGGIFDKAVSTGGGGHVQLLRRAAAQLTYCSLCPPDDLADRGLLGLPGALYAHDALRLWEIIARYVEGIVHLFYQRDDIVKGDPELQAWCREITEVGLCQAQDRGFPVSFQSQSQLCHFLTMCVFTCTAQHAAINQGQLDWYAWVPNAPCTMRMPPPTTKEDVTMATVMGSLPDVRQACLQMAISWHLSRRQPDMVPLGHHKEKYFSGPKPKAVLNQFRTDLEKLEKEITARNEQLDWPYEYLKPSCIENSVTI
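Purified human 12hLO (150 nM final) in 25 mM Hepes, 0.01% Triton X-100, pH 7.0 was preincubated 15 min at room temperature with compound. Then 40 uM arachidonic acid was added, 30 min. Hydroperoxide was read by Fe-XO absorbance ratio 573/405 nm.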
Active calls of the source: *; ? = inconclusive; . = not tested or not shown; [ ] = remark or other dose. Unless noted, the call rests on the fitted dose curve; in most records, active means well fitted curve in the direction sought with a large enough effect; inconclusive means small, poorly fitted or top-dose-only effect, or another doubt; inactive means no such curve, though single readings can be large; an effect the other way counts as inactive or inconclusive. Unless noted, on the % scale 0 is the no-effect control and ±100 the full control effect.

SMILES	TDP1 cell CPT	IL-1B inflam inh	HT1080NT lethal	HT1080 IDH1KD tx	TDP1 cell noCPT	12-LOX inh
Cc1ccc(C(=O)Nc2cccc3[nH]c(C(F)(F)F)nc23)cc1	?	-12.2	?	-39.6%	?	0.0%
CCCCc1ccc(NC(=O)c2nn(CC)c(=O)c3ccccc23)cc1	.	.	.	.	.	0.4%
O=C(OCc1cn([C@H]2CN(C(=O)c3cccs3)[C@@H](c3ccc(Cl)cc3)C[C@@H]2O)nn1)c1ccccc1	23.1µM*	44.7	-0.9%	?	?	-21.6%
N#Cc1ccccc1Sc1ccccc1N	-1.3%	-9.4	9.5%	-23.8%	-1.1%	-15.4%
Cc1cc(-c2cc(-c3ccc(Cl)cc3)nc(N)c2C#N)co1	8.2µM*	16.6	?	?	20.6µM*	?
COc1cc(/C=N/NC(=O)C2COc3ccccc3O2)cc(OC)c1OC (stereo unspecified)	-3.7%	8.2	1.1%	-7.2%	-27.7%	-1.1%
CCCc1ccc(C(NC(=O)c2nn(C)c(=O)c3ccccc23)c2cccs2)cc1 (stereo unspecified)	.	.	.	.	.	1.3%
COc1ccc(S(=O)(=O)N2CCCCCC2)cc1NC(=O)c1ccccc1F	16.4µM*	0.0	-5.0%	-1.6%	-80.5%	288.4%
CC(C)c1ccc(NC(=O)C2Cc3c(-c4ccc5c(c4)OCO5)ccnc3O2)cc1 (stereo unspecified)	?	-57.5*	?	?	14.6µM*	?
O=C1CSC2(C(=O)N(Cc3ccccc3F)c3ccccc32)N1c1ccc(F)cc1 (stereo unspecified)	.	.	.	.	.	-5.6%
Cc1n[nH]c(C)c1C	.	.	.	.	.	4.8%
CCOc1ccc2[nH]c3c(NCCN(CC)CC)ncnc3c2c1	13.0%	-96.1*	?	?	-1.5%	2.1%
O=C(c1ccco1)N1CCCC(Cc2nc(C3CCOCC3)no2)C1 (stereo unspecified)	.	.	.	.	.	16.3%
O=c1[nH]c2cc3c(cc2cc1C(c1nnnn1Cc1ccccc1)N1CCN2CCCC2C1)OCCO3 (stereo unspecified)	?	-2.0	-17.0%	-0.1%[9.24 µM]	18.4µM*	-6.5%
COc1cc(NC(=O)c2nc3ccccc3nc2OC)cc(OC)c1OC	.	.	.	.	.	-6.9%
CCc1cc(C(=O)N2CCN(c3ccccc3OC)CC2)sc1C	?	-13.5	?	?	16.4µM*	?
O=C(CN1CCN(c2ccccc2F)CC1)NCCc1c[nH]c2ccccc12	.	.	.	.	.	12.2%
Cc1cccc(Cn2cc(C(=O)Nc3ccc(F)c(C(F)(F)F)c3)ccc2=O)c1	23.1µM*	.	.	.	14.6µM*	-3.6%
CCN(Cc1ccc(C#CCCO)cc1)CC1CCCN(CCc2cccc(OC)c2)C1 (stereo unspecified)	?	-5.9	-19.5%	-8.6%	20.6µM*	-3.3%
CC(=C\c1ccccc1)/C=C1/SC(=S)N(CC(=O)O)C1=O	4.0%	.	.	.	-14.0%	.
CC(C)CCn1c(N2CCN(CCCc3ccccc3)CC2)nc2c1c(=O)[nH]c(=O)n2C	.	.	.	.	.	-26.0%
CCCCCN(C(=O)CCC(=O)OCC(=O)c1ccc(F)c(F)c1)c1c(N)n(CCCC)c(=O)[nH]c1=O	-12.8%	4.6	-0.5%	-1.7%	3.6%	1.7%
O=C(NC(=S)N(CCCCO)C1CCCCC1)c1sc2ccccc2c1Cl	16.4µM*	45.8	?	?	16.4µM*	?
Cc1onc(-c2c(F)cccc2Cl)c1C(=O)OCn1nnc2ccccc2c1=O	?	51.7	-2.1%	-20.6%	23.1µM*	-8.2%
COc1ccc(CC(=O)Nc2ccc3c(c2)C(=O)N(CCC(=O)O)C3=O)cc1	13.9%	3.8	-0.8%	-1.4%	1.7%	4.3%
SMILES	TDP1 cell CPT	IL-1B inflam inh	HT1080NT lethal	HT1080 IDH1KD tx	TDP1 cell noCPT	12-LOX inh
CCCCOc1ccc(S(=O)(=O)n2c(C)nc3ccccc32)cc1	?	0.9	?	-3.8%	?	-2.0%[57.4 µM]
COCCCNC(=O)N1C[C@@H]2CCCN3CCC[C@@H]([C@H]23)[C@H]1CCCC(=O)Nc1ccccc1	.	.	.	.	.	1.9%
CC(C)(C)c1ccc(/C=C/C(=O)Nc2ccncc2)cc1	10.3µM*	?	?	?	7.31µM*	0.3%
CCc1ccc(CNC(=O)CSc2cc(=O)n(CC)c3ccccc23)cc1	20.6µM*	.	.	.	8.2µM*	1.5%
COc1ccc(CCC(=O)Nc2cnc3ccccc3c2)cc1	-0.3%	-4.9	10.1%	11.9%	3.8%	12.6µM*
CC(C)CC(NC(=O)OC(C)(C)C)c1cn([C@@H](Cc2cc3ccccc3[nH]2)C(=O)N2CCN(C(=O)OC(C)(C)C)CC2)nn1 (stereo partly specified)	18.4µM*	?	-1.7%	-5.2%	18.4µM*	-21.6%
CCC[C@@H](CN1CCC[C@H]1CN1C(N)=NC[C@H]1CC(C)C)N1C[C@@H]([C@H](C)CC)N(CCCC2CCCC2)C1=N	20.6µM*	-57.6*	-2.4%	-8.7%	16.4µM*	?
COc1cccc(NC(=O)[C@@H]2C[C@@H](c3cccc(C(F)(F)F)c3)N(C)C2)c1	.	.	.	.	.	-0.2%[176 µM]
COc1ccc2c(c1)CCc1c(C(=O)Nc3c(C)nn(Cc4ccccc4)c3C)noc1-2	9.2µM*	?	4.9%	-3.1%	9.2µM*	0.0%
CCOc1ccccc1-c1nc(-c2cc3ccccc3nc2OC)no1	16.4µM*	-5.4	-4.6%	-16.3%	23.1µM*	-15.4%
CCCc1nn2c(=O)cc(COc3cccc(NC(=O)c4cccs4)c3)nc2s1	.	.	.	.	.	9.3%
COc1cccc(C(CNC(=O)C2CCN(S(=O)(=O)c3ccc4ccccc4c3)CC2)N(C)C)c1 (stereo unspecified)	.	.	.	.	.	7.9%
CCOc1ccc(CN(C)C(C)C(=O)NCc2ccccc2)cc1 (stereo unspecified)	?	10.8	6.0%	-3.1%	?	-9.8%
CCc1nc2ccc(C(=O)N(C)Cc3ccccc3)cn2c1N(CC)Cc1cccc(Br)c1	?	?	?	?	?	4.7%
CC(C)N1C(=O)C2(CCCCC2)C1C(=O)NCCCN1CCN(c2ccccc2)CC1 (stereo unspecified)	.	.	.	.	.	-8.7%
CC(C)(C)OC(=O)C[C@@H]1C/C=C\C[C@H](CC(=O)N[C@H](CO)Cc2ccccc2)C(=O)N[C@@H](Cc2c[nH]c3ccccc23)COC1=O	25.9µM*	-6.9	1.8%	-3.1%	?	-7.9%
COc1ccc(-c2cccc(NS(=O)(=O)c3cc(C)ccc3OC)c2)nn1	16.4µM*	.	.	.	23.1µM*	-17.1%

Screens (PubChem BioAssay)
